According to PubChem BioAssay AID620 (Sanford-Burnham Center for Chemical Genomics, 2007):
In all, about 87,000 compounds went through this assay and about 360 (0.41%) were called active. Shown is part of a subset that was picked to be rich in actives. A number with no mark means an inactive call. Rule as the data show it: active = cytotoxicity above about 50%; inactive = the rest.

Assay: HT1080 cell viability loss – fluorescence readout (AID 620);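 also: cells exposed to compound overnight then 4 h with Alamar Blue; 0% = vehicle DMSO and 100% = killing control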
Conditions: at 10 µM, active compounds read high
In the case of `COC(=O)C[C@]1(C(=O)OC)CN(C#N)N(c2ccc(Cl)cc2)C12c1ccccc1-c1ccccc12`, the cytotoxicity is reported as 93.9% (active).
With `C=CCn1c(O)c(C=NCCCOc2ccc(CC)cc2)c(=O)[nH]c1=S` the cytotoxicity was -6.1%.
Compound `CCOC(=O)C1C(=O)NC23CCCC2C1c1ccccc1O3` (stereo not given) has a cytotoxicity of 13.5%.
With `O=c1[nH]c2ccccc2n1C1CCN(CCCC(c2ccc(F)cc2)c2ccc(F)cc2)CC1` the cytotoxicity was 91.3% (active).
`c1cc2n(c1)-c1c(ccc3c1OCO3)CNC2c1ccc2c(c1)OCO2` (stereo not given) showed a cytotoxicity of 3.4%.
In the case of `COc1ccc(CCNC(C)CCc2ccc(OC)cc2)cc1` (stereo not given), the cytotoxicity is reported as -9.1%.
Compound `O=C(CN1C2CCC1CC(O)(c1cccnc1)C2)Nc1ccc2c(c1)OCO2` (stereo not given) has a cytotoxicity of 2.5%.
In the case of `CCN(CC)c1ccc(N=Cc2c(O)n(-c3ccc(OC)cc3)c(=O)[nH]c2=O)cc1`, the cytotoxicity is reported as 0.4%.
Work on `Cc1cccc(-n2c(O)c(C=NCCCN3CCOCC3)c(=O)[nH]c2=O)c1C` yielded a cytotoxicity of -0.3%.
In the case of `C[C@H]1CCC/C=C/C2C[C@H](O)CC2[C@H](O)/C=C/C(=O)O1` (stereo not given in full), the cytotoxicity is reported as 83.3% (active).
Compound `CCCN1CC(C)C(OC(C)=O)(c2ccccc2)CC1C` (stereo not given) has a cytotoxicity of 1.2%.
For `Cc1nc2c(=O)n(C)c(=O)nc-2n(C)n1`, the cytotoxicity was 103% (active).
With `CC(C)CCP(=O)(O)c1ccccc1` the cytotoxicity was 0.8%.
`CC(=O)c1cccc(NC2=NCC(C)S2)c1` (stereo not given) showed a cytotoxicity of 1.4%.
Work on `COC(=O)[C@@H]1[C@@H](C(=O)OC)C2(c3ccccc3-c3ccccc32)N(c2ccc(Cl)cc2)N1C#N` yielded a cytotoxicity of 2.6%.
In the case of `COc1ccc(C2C(C(=O)N3CCC4(CC3)OCCO4)c3cc(OC)c(OC)cc3C(=O)N2C)cc1` (stereo not given), the cytotoxicity is reported as -12.7%.
`COc1ccccc1N1C(=O)NC(=O)C(CCc2ccncc2)(CCc2ccncc2)C1=O` showed a cytotoxicity of -6.4%.
With `O=c1c2ccccc2[nH]c(=S)n1-c1ccc2c(c1)OCO2` the cytotoxicity was -0.8%.
For `COc1cccc(OC)c1C1=NCC(=O)Nc2c1oc1ccc(Br)cc21`, the cytotoxicity was 64.8% (active).
In the case of `COC(=O)C1CN(C#N)N(c2ccc(Cl)cc2)C12c1ccccc1-c1ccccc12` (stereo not given), the cytotoxicity is reported as 84.3% (active).
For `O=C1CC(N2CCC(n3c(=O)[nH]c4ccccc43)CC2)C(=O)N1Cc1ccccc1` (stereo not given), the cytotoxicity was 13.4%.
For `CCC(=NC1CC1)c1c(O)n(C2CCCCC2)c(=O)[nH]c1=O`, the cytotoxicity was 15.1%.
Compound `COc1ccc(C2NCc3ccc4c(c3-n3cccc32)OCO4)cc1OC` (stereo not given) has a cytotoxicity of -2.8%.
Work on `C[C@H]1CCC[C@@H](O)CCC/C=C/c2cc(O)cc(O)c2C(=O)O1` yielded a cytotoxicity of 12.8%.
`CC1=CC(=C2C(=O)NC(=S)NC2=O)C=C(C(F)(F)F)N1C` showed a cytotoxicity of 1.5%.
`O=C1CC(N2CCC(n3c(=O)[nH]c4ccccc43)CC2)C(=O)N1c1ccc(F)cc1` (stereo not given) gave a cytotoxicity of 2%.
Compound `CCCCn1c(=O)c(C(=O)NCc2ccncc2)c(O)c2ccccc21` has a cytotoxicity of 4.9%.
For `CCOP(=O)(C#CC(C)(C)C)C(O)(c1ccccc1)C(F)(F)F` (stereo not given), the cytotoxicity was 6.8%.
In the case of `COc1ccc(C2NCc3ccc4c(c3-n3cccc32)OCO4)cc1O` (stereo not given), the cytotoxicity is reported as 67.8% (active).
Work on `O=C1CN=C(c2ccccc2)c2oc3ccc(Br)cc3c2N1` yielded a cytotoxicity of 8.1%.
Work on `CCOC(=O)C1SC2(C(F)F)CC1(O)c1c(c(OC)c3occc3c1OC)O2` (stereo not given) yielded a cytotoxicity of 5.2%.
`CCOC(=O)c1c(C)n(CCN2CCN(C)CC2)c2ccc(OC)cc12` showed a cytotoxicity of 9.6%.
With `COC(=O)CC1NC2CCCCC2NC1=O` (stereo not given) the cytotoxicity was 3.2%.
In the case of `CC(=O)Nc1ccc(S(=O)(=O)NC(CC(=O)N2CCC3(CC2)OCCO3)C(C)C)cc1` (stereo not given), the cytotoxicity is reported as 4.2%.
For `OC1(CN2CCOCC2)C2CC3CC(C2)CC1C3` (stereo not given), the cytotoxicity was -20.1%.
Compound `CCC(=Nc1ccc2c(c1)CCC2)c1c(O)n(C2CCCCC2)c(=O)[nH]c1=O` has a cytotoxicity of -1.6%.
Compound `CCC(=NCCc1c[nH]c2ccccc12)c1c(O)n(C)c(=O)n(C)c1=O` has a cytotoxicity of 3.2%.
With `C[C@H]1CCCC(=O)CCC/C=C/c2cc(O)cc(O)c2C(=O)O1` the cytotoxicity was -0.7%.
In the case of `O=C(Nc1ccc(Cl)cc1)Nc1nccs1`, the cytotoxicity is reported as 61.1% (active).
Compound `CON(C)C(=O)Nc1ccc(Cl)cc1` has a cytotoxicity of 1.8%.
